# From PubChem BioAssay
# These entries were drawn from the full list.
# aSyn 5UTR act – Activators via SNCA 5'UTR binding, MLPCN; alpha-synuclein 5'UTR reporter, activators screen; activity score, % (tested at 7.5 µM), hits read low; 300,000 tested, 7.1% active; AID 1814; in the data active = activity score below about -60%
# * marks the source's active call; other numbers are inactive results.
SMILES,aSyn 5UTR act
COC(=O)c1cc(C)ccc1OCc1ccc([N+](=O)[O-])cc1,-79.1*
COc1cccc(-c2nnc(NC(=O)C(C)C)o2)c1,-67.2*
Cc1ccccc1-n1c(SCC(=O)N/N=C/c2c(C)nn(-c3ccccc3)c2C)nc2ccccc2c1=O,58.3
O=C(CNc1ccccc1OC(F)F)N1CCc2ccccc21,-288.6*
O=C(COc1ccccc1Cl)Nc1ccc2oc(=O)ccc2c1,-72.3*
COc1ccc(-c2csc(Nc3ncccc3C)n2)cc1OC,-172.0*
CCOc1cnc(-c2ccc(OC)cc2)o1,-106.0*
O=C(c1cc2ccccn2n1)N1CCN(Cc2ccccc2)CC1,-113.1*
COc1cccc(N2CCN(C(=O)c3ccc(CS(=O)c4ccc(C)cc4)o3)CC2)c1 (stereo not given),96.6
C(=N\Nc1nc2ccccc2s1)/c1ccc2c(c1)OCO2,-189.6*
CN1CCN(c2nc(-c3ccc(Cl)s3)cs2)CC1,-83.6*
Oc1ccc(-c2cnc3ccccc3n2)cc1,-72.3*
O=C(/C=C/c1cccc(F)c1)Nc1nccs1,-209.2*
CC(c1ccccc1)c1nnc(NC(=O)c2ccc3c(c2)OCO3)s1 (stereo not given),-139.3*
O=C(Nc1ccc(NC(=O)c2ccco2)c(Cl)c1)c1ccccc1,-99.5*
CCCc1cc(C(=O)Nc2ccccc2SC)no1,-155.5*
O=C(/C=C/c1ccccc1Cl)NC1CCCCC1,-118.6*
CCOc1ccc(N2C(N)=NC(N)=NC2(C)C)cc1,66.2
CCCCOC(=O)c1ccc(NC(=O)c2c(Cl)ccc(Cl)c2OC)cc1,-65.5*
Cc1ccc(/C=N/Nc2ccccn2)s1,-149.3*
O=C(CSc1ccc(F)cc1)Nc1ccc(Br)cc1,-148.8*
COc1ccc2nc(N3CCOCC3)cc(C)c2c1,-78.9*
O=C(CCCOc1ccc(Cl)cc1Cl)Nc1ccccc1C(=O)O,-83.2*
CCOC(=O)c1ccccc1NC(=O)Cn1c(-c2nonc2N)nc2ccccc21,73.0
Oc1ccccc1C=Nc1ccccc1-c1nc2ccccc2[nH]1,-123.0*
SMILES,aSyn 5UTR act
CCOc1cc(/C=C/c2cc(C(F)(F)F)[nH]c(=O)n2)ccc1O,-78.7*
COc1cccc(C(=O)Nc2ccc(NC(=O)C3CC3)cn2)c1,-157.3*
O=C(Nc1nnc(Cc2ccccc2)s1)c1cccs1,-127.7*
COc1ccc(NC(=O)c2cccc(F)c2)cc1Cl,-205.6*
O=C(COc1ccc2ccc(=O)oc2c1)c1ccccc1,-101.8*
CC(C)c1ccc(/C=N/N2CCCCC2)cc1,-143.3*
S=C(Nc1ccccc1)c1nc2ccccc2s1,-170.2*
COc1cc(/C=N/NC(=O)c2ccccc2O)ccc1OCC(=O)Nc1ccccc1,-140.0*
COC(=O)C(Cc1ccc(OC(=O)c2ccc(C)cc2)cc1)N1Cc2ccccc2C1=O (stereo not given),-66.7*
CNC(=O)c1ccc(NC(=O)Nc2ccccc2)cc1,-71.1*
O=C(Nc1ccccc1F)c1ccc(-c2cccc([N+](=O)[O-])c2)o1,-141.0*
CCCn1c(=N)c(C(=O)NC2CCCC2)cc2c(=O)n3cccc(C)c3nc21,-67.0*
COc1ccc(N2C(=S)NC3N2C(=S)NC3(C)c2ccccc2)cc1 (stereo not given),-93.5*
Brc1ccccc1/C=N/Nc1ccccn1,-130.8*
COc1ccc(-c2cc3ncc(C(C)=O)c(C)n3n2)cc1,-137.2*
CCOc1ccc(-c2nnc(SCC(=O)N3CCOCC3)o2)cc1,-113.3*
Cc1ccc2nc(-c3ccc(-c4cccc(Cl)c4)cc3)c(NCc3ccccc3)n2c1,-67.6*
CC1=CC(C)(C)Nc2ccccc21,91.8
C/C(=C\C(=O)c1ccccc1)NCc1ccc(F)cc1,-64.2*
CCOC(=O)Cc1c(C)nc2cc(-c3ccc(Cl)cc3)[nH]n2c1=O,-66.7*
Cc1ccccc1C(=O)Nc1ccc(Br)cn1,-76.5*
Cc1ccc(C(=O)N/N=C/c2cccc(OC(=O)/C=C/c3ccco3)c2)cn1,-99.6*
O=C(Nc1cccc(Cl)c1)c1ccc(OC(=S)N2CCOCC2)cc1,-182.4*
Cn1cc(CCNCc2cn[nH]c2-c2ccc(-c3ccccc3)cc2)cn1,-98.0*
CC(=O)Nc1nc2ccc(NC(=O)c3ccco3)cc2s1,-77.1*
SMILES,aSyn 5UTR act
Cc1ccc(-c2nn(-c3ccccc3)cc2/C=N/NS(=O)(=O)c2ccccc2)cc1,-76.0*
Cc1ccc(C(=O)/C=C2\NCCNC2=O)cc1,-71.6*
COc1ccc(N2C3=[N+](CC2(C)O)c2ccccc2CC3)cc1 (stereo not given),-110.4*
COc1ccc(NC(=O)c2ccc(C)cc2Cl)c([N+](=O)[O-])c1,-131.2*
COc1ccc2nc(-c3ccccc3)cc(OC)c2c1,-106.5*
Cc1ccc(NCCC(=O)c2cccc([N+](=O)[O-])c2)cc1,-151.3*
Cc1ccc(-n2c(=S)[nH]c3c(oc4ccccc43)c2=O)cc1,-100.0*
O=C(Oc1ccccc1C(=O)Nc1ccccc1)c1ccc(Br)c([N+](=O)[O-])c1,-120.6*
O=C(CC1CCCCC1)Nc1nc2ccccc2s1,-129.8*
CCCc1ccc(-c2ccc(/C=C/C(=O)O)cc2)nc1,114.5
Cn1cc(C(=O)Nc2ccc3c(c2)CCC3)cn1,-104.9*
CCOC(=O)Cc1cc(-c2ccc(F)cc2)nc2ccc3ccccc3c12,-63.2*
C/C(CC(C)C)=N\NS(=O)(=O)c1ccc(C)c([N+](=O)[O-])c1,50.7
